# In PubChem BioAssay (NCATS):
# Several values for one entry are separate records, joined by “and”; a condition that tells them apart may be missing. Equal entries are not always repeated. Inconclusive results are not listed. Activity calls are given as the source filed them. Calls come from the whole dose curve; as a rule, active = well fitted curve in the direction sought with a large enough effect; inconclusive = small, poorly fitted or top-dose-only effect, or another doubt; inactive = no such curve, though single readings can be large; an effect the other way counts as inactive or inconclusive.
# Test system: not listed separately
# Test: Counterscreen for APE1 Inhibitors: Fluorescent Dye Displacement Validation Assay (AID 1707);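 note: plate controls were ThO with dsDNA and no compound for no effect and ThO without dsDNA for full effect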
# Details: fluorescent dye displacement from DNA; series mostly up to 57.1 µM; activity change, negative = inhibition: at the top concentration
# Method in brief: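 Compounds are scored by their ability to displace Thiazole Orange (250 nM) from a 50 nM TAMRA-tagged duplex bearing a tetrahydrofuran abasic site. Buffer is 50 mM Tris-HCl pH7.5, 50mM NaCl, 2 mM MgCl2, 0.01% Tween-20.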
SMILES,"activity change, negative = inhibition",outcome
CO[C@@]1(NC(=O)CSCC#N)C(=O)N2C(C(=O)O)=C(CSc3nnnn3C)CS[C@@H]21,1.96% (inactive),
CC(=O)Oc1cc(C(C)C)c(OCCN(C)C)cc1C,2.16% (inactive),
NC(=O)N1c2ccccc2C=Cc2ccccc21,1.87% (inactive),
Nc1c2c(nc3ccccc13)CCCC2O (configuration not stated),1.48% (inactive),
c1cc(CN2CCCCC2)cc(OCCCNc2nc3ccccc3s2)c1,0.148% (inactive),
Cc1nc2sccn2c(=O)c1CCN1CCC(=C(c2ccc(F)cc2)c2ccc(F)cc2)CC1,-0.125% (inactive),
CNC1(C)C2CCC(C2)C1(C)C (configuration not stated),0.239% (inactive),
COc1cc(C(=O)OCCCN2CCCN(CCCOC(=O)c3cc(OC)c(OC)c(OC)c3)CC2)cc(OC)c1OC,-3.99% (inactive),
Cc1nc2ccccn2c(=O)c1CCN1CCC(C(=O)c2ccc(F)cc2)CC1,3.14% (inactive),
OC(CCN1CCCCC1)(c1ccccc1)C1CCCCC1 (configuration not stated),-1.08% (inactive),
CCN(CC)CCNC(=O)c1ccc(NC(C)=O)cc1,-0.253% (inactive),
COc1cc(Cc2cnc(N)nc2N)cc(OC)c1OC,0.534% (inactive),
CCOC(=O)C1=C(C)NC(C)=C(C(=O)OC)C1c1cccc([N+](=O)[O-])c1 (configuration not stated),-1.46% (inactive),
O=c1[nH]c(=O)n([C@H]2C[C@H](O)[C@@H](CO)O2)cc1Br,1.93% (inactive),
c1ccc2c(c1)CCCC2C1=NCCN1 (configuration not stated),1.38% (inactive),
CCN1CCc2nc(N)oc2CC1,2.28% (inactive),

SMILES,"activity change, negative = inhibition",outcome
CC(=O)OC(C)C[N+](C)(C)C (configuration not stated),0.651% (inactive),
COCCOC(=O)C1=C(C)NC(C)=C(C(=O)OC(C)C)C1c1cccc([N+](=O)[O-])c1 (configuration not stated),-7.8% (inactive),
FC(F)(F)c1ccccc1-n1ccnc1,-0.58% (inactive),
C[N+](C)(C)CCOC(N)=O,-1.49% (inactive),
Cc1scc2c1N(C(=O)CN1CCN(C)CC1)c1ccccc1NC2=O,-1.13% (inactive),
Fc1ccc(C(c2ccc(F)cc2)N2CCN(C/C=C/c3ccccc3)CC2)cc1,2.49% (inactive),
COc1ccc(CN(CCN(C)C)c2ccccn2)cc1,0.579% (inactive),
NC/C=C/C(=O)O,4.32% (inactive),
CC(C)COCC(CN(Cc1ccccc1)c1ccccc1)N1CCCC1 (configuration not stated),0.485% (inactive),
COCCc1ccc(OCC(O)CNC(C)C)cc1 (configuration not stated),-2.17% (inactive),
OCCN1CCN(CCCN2c3ccccc3C=Cc3ccccc32)CC1,,inactive
CC(N=C(NC#N)Nc1ccncc1)C(C)(C)C (configuration not stated),1.05% (inactive),
CCCN(CCC)C(=O)C(CCC(=O)O)NC(=O)c1ccccc1 (configuration not stated),2.78% (inactive),
CCN1CCC[C@H]1CNC(=O)c1c(O)c(Cl)cc(Cl)c1OC,1.87% (inactive),
CC(C(=O)O)c1ccc(CC2CCCC2=O)cc1 (configuration not stated),0.455% (inactive),
O=C1NCN(c2ccccc2)C12CCN(CCCC(c1ccc(F)cc1)c1ccc(F)cc1)CC2,-1.28% (inactive),

# Target: Endonuclease 4 (Escherichia coli (strain K12)) (UniProt P0A6C1)
# Test: Counterscreen for APE1 Inhibitors: qHTS Validation Assay for Inhibitors of Endonuclease IV (AID 1708); note: % is set by controls: 0 for no effect and ±100 for the full control effect
# Details: E. coli endonuclease IV, DNA cleavage fluorescence; series mostly up to 57.1 µM; activity change, negative = inhibition: at the top concentration
# Method in brief: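 Concentration-response counterscreen run identically to the APE1 assay: 15 min room-temperature preincubation of 2 nM enzyme with compound, reaction started with 50 nM quenched abasic DNA, progress taken from kinetic fluorescence.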
row,SMILES,"activity change, negative = inhibition"
1,CC(=O)Oc1cc(C(C)C)c(OCCN(C)C)cc1C,-11.5% (inactive)
2,Cc1nc2sccn2c(=O)c1CCN1CCC(=C(c2ccc(F)cc2)c2ccc(F)cc2)CC1,-10% (inactive)
3,Cc1nc2ccccn2c(=O)c1CCN1CCC(C(=O)c2ccc(F)cc2)CC1,-10% (inactive)
4,CCN(CC)CCNC(=O)c1ccc(NC(C)=O)cc1,-8.59% (inactive)
5,CCOC(=O)C1=C(C)NC(C)=C(C(=O)OC)C1c1cccc([N+](=O)[O-])c1 (configuration not stated),-6.1% (inactive)
6,O=c1[nH]c(=O)n([C@H]2C[C@H](O)[C@@H](CO)O2)cc1Br,-0.0803% (inactive)
7,CCN1CCc2nc(N)oc2CC1,-1.53% (inactive)
8,FC(F)(F)c1ccccc1-n1ccnc1,56.4% (inactive)
9,Cc1scc2c1N(C(=O)CN1CCN(C)CC1)c1ccccc1NC2=O,-7.71% (inactive)
10,NC/C=C/C(=O)O,-6.27% (inactive)
11,CC(C)COCC(CN(Cc1ccccc1)c1ccccc1)N1CCCC1 (configuration not stated),127% (inactive)
12,OCCN1CCN(CCCN2c3ccccc3C=Cc3ccccc32)CC1,-10.6% (inactive)
13,CC(N=C(NC#N)Nc1ccncc1)C(C)(C)C (configuration not stated),-7.15% (inactive)
14,CCN1CCC[C@H]1CNC(=O)c1c(O)c(Cl)cc(Cl)c1OC,-1.04% (inactive)

# Test system: not listed separately
# Test: qHTS for differential inhibitors of proliferation of Plasmodium falciparum line 7G8 (AID 1815);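 note: parasite growth measured after three days of incubation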; note: potency is the fitted concentration of half-maximal effect;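 for activity change, negative = inhibition: plate controls were vehicle wells for no effect and reference inhibitor wells for full effect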
# Details: Plasmodium falciparum 7G8 proliferation inhibition; series mostly up to 28.7 µM; activity change, negative = inhibition: at the top concentration
SMILES,"activity change, negative = inhibition",Potency
CO[C@@]1(NC(=O)CSCC#N)C(=O)N2C(C(=O)O)=C(CSc3nnnn3C)CS[C@@H]21,5.75% (inactive),
NC(=O)N1c2ccccc2C=Cc2ccccc21,-10.8% (inactive),
Nc1c2c(nc3ccccc13)CCCC2O (configuration not stated),-9.89% (inactive),
c1cc(CN2CCCCC2)cc(OCCCNc2nc3ccccc3s2)c1,,7.08 µM (active)
Cc1nc2sccn2c(=O)c1CCN1CCC(=C(c2ccc(F)cc2)c2ccc(F)cc2)CC1,,7.08 µM (active)
CNC1(C)C2CCC(C2)C1(C)C (configuration not stated),-15.9% (inactive),
COc1cc(C(=O)OCCCN2CCCN(CCCOC(=O)c3cc(OC)c(OC)c(OC)c3)CC2)cc(OC)c1OC,,5.01 µM (active)
Cc1nc2ccccn2c(=O)c1CCN1CCC(C(=O)c2ccc(F)cc2)CC1,,7.94 µM (active)
CCN(CC)CCNC(=O)c1ccc(NC(C)=O)cc1,7.41% (inactive),
CCOC(=O)C1=C(C)NC(C)=C(C(=O)OC)C1c1cccc([N+](=O)[O-])c1 (configuration not stated),,11.2 µM (active)
O=c1[nH]c(=O)n([C@H]2C[C@H](O)[C@@H](CO)O2)cc1Br,3.19% (inactive),
c1ccc2c(c1)CCCC2C1=NCCN1 (configuration not stated),-11.7% (inactive),
CCN1CCc2nc(N)oc2CC1,-2.15% (inactive),
CC(=O)OC(C)C[N+](C)(C)C (configuration not stated),14.9% (inactive),
COCCOC(=O)C1=C(C)NC(C)=C(C(=O)OC(C)C)C1c1cccc([N+](=O)[O-])c1 (configuration not stated),,4.47 µM (active)
FC(F)(F)c1ccccc1-n1ccnc1,-32.3% (inactive),
C[N+](C)(C)CCOC(N)=O,2.23% (inactive),
Fc1ccc(C(c2ccc(F)cc2)N2CCN(C/C=C/c3ccccc3)CC2)cc1,,3.98 µM (active)
NC/C=C/C(=O)O,-1.34% (inactive),
CC(C)COCC(CN(Cc1ccccc1)c1ccccc1)N1CCCC1 (configuration not stated),-8.61% (inactive),
COCCc1ccc(OCC(O)CNC(C)C)cc1 (configuration not stated),-23.1% (inactive),
OCCN1CCN(CCCN2c3ccccc3C=Cc3ccccc32)CC1,,3.16 µM (active) and 3.98 µM (active)
CCCN(CCC)C(=O)C(CCC(=O)O)NC(=O)c1ccccc1 (configuration not stated),-22.2% (inactive),
CCN1CCC[C@H]1CNC(=O)c1c(O)c(Cl)cc(Cl)c1OC,-26.3% (inactive),
CC(C(=O)O)c1ccc(CC2CCCC2=O)cc1 (configuration not stated),2.28% (inactive),
O=C1NCN(c2ccccc2)C12CCN(CCCC(c1ccc(F)cc1)c1ccc(F)cc1)CC2,,4.47 µM (active)
